Compound activity as filed in PubChem.
Only a selection was taken, and hits are over-represented in it overall.
Methyltransferases = Primary Screen for Target Class Profiling of Small Molecule Inhibitors of Methyltransferases. calls only at 40 µM. 3.9% of 25,000 active. AID 1745853, 2022. purified enzyme, MTase-Glo SAH luminescence; active compounds read low; call rule not given here
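Each enzyme was assayed with SAM and its substrate. SAH formation detected by MTase-Glo luminescence; single-point 40 uM screen[…].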
* = called active by the depositor; ! = a repeat was not active. % is scaled to controls: 0 for no effect and ±100 for the full control effect.

Cc1cccc(Cn2nc3n(C)c(=O)c4ccc(C(=O)NCC(C)C)cc4n3c2=O)c1 was read as Methyltransferases inactive.
Screening Cc1cc(NC(=O)NCCN2CCC(O)(Cc3ccccc3)CC2)c2ccccc2n1 returned Methyltransferases active.
Screening CCCn1c(=O)c2ccc(C(=O)NC3CCCC3)cc2n2c(SCC(=O)NC(C)(C)C)nnc12 returned Methyltransferases inactive.
`O=C(c1ccc(OCCCc2cnc[nH]2)cc1)C1CC1` gave Methyltransferases inactive.
Screening COc1cc2nc(N3CCN(C)CC3)nc(NC3CCN(Cc4ccccc4)CC3)c2cc1OC returned Methyltransferases active!.
For Cc1ccc(Cn2nc3n(CCC(C)C)c(=O)c4ccc(C(=O)NC5CCCC5)cc4n3c2=O)cc1 the results were Methyltransferases inactive.
For O=C(CCn1ccc2cc(S(=O)(=O)N3CCCCC3)ccc21)NCc1ccc(Cl)cc1 the results were Methyltransferases inactive.
Screening O=C(Nc1ccc(Oc2ccnc3[nH]ccc23)c(F)c1)c1cccn(-c2ccc(F)cc2)c1=O returned Methyltransferases inactive.
`O=c1cc(-c2ccccc2)c2ccc(OCc3ccc(F)cc3Cl)cc2o1` gave Methyltransferases inactive.
`O=C(Cn1ccc2cc(S(=O)(=O)N3CCCCC3)ccc21)NCc1ccccn1` gave Methyltransferases inactive.
Screening CCN1C(=O)c2cc(C(=O)NCCCc3ccccc3)nn2CC1(C)C(=O)NC1CCCC1 (stereo not drawn) returned Methyltransferases inactive.
`Cc1ccc(CCNC(=O)CCn2ccc3cc(S(=O)(=O)N4CCC(C)CC4)ccc32)cc1` gave Methyltransferases inactive.
For COc1cccc(NC(=O)CCc2nnc3n(Cc4ccc(F)cc4)c(=O)c4ccccc4n23)c1 the results were Methyltransferases inactive.
`COc1ccc(NC(=O)CCc2nnc3n(CCCOC(C)C)c(=O)c4ccccc4n23)cc1` gave Methyltransferases inactive.
CC(C)OCCCNC(=O)c1cc2n(n1)CC(C)(C(=O)NCc1ccc(F)cc1)N(C)C2=O (stereo not drawn) was read as Methyltransferases inactive.
For CN(C)C[C@@H]1CN(S(C)(=O)=O)C[C@H]1NC(=O)c1ccc2[nH]ccc2c1 the results were Methyltransferases inactive.
For Cc1ccc(Cn2c(=O)c3ccccc3n3c(CCC(=O)N4CCN(c5cccc(C)c5C)CC4)nnc23)cc1 the results were Methyltransferases inactive.
O=C(CCc1nnc2n(Cc3ccc(F)cc3)c(=O)c3ccccc3n12)NCc1ccc(F)cc1 was read as Methyltransferases inactive.
`CN(C)CCCN1c2ccccc2Sc2ccccc21` gave Methyltransferases inactive.
`COCCCN1C(=O)c2cc3occc3n2CC1(C)C(=O)NC1CCCCC1C` (stereo not drawn) gave Methyltransferases inactive.
For CCc1ccc(NC(=O)CSc2nnc3[nH]c(=O)c(Cc4ccc(C)cc4)nn23)cc1 the results were Methyltransferases inactive.
CCOc1ccccc1CN1C(=O)c2ccc(-c3ccco3)n2CC1(C)C(=O)NC1CCCC1 (stereo not drawn) was read as Methyltransferases inactive.
`O=C(CCn1ccc2cc(S(=O)(=O)N3CCCCC3)ccc21)NC1CC1` gave Methyltransferases inactive.
Cc1ccccc1CN1C(=O)c2cc3occc3n2CC1(C)C(=O)NC1CCC(C)CC1 (stereo not drawn) was read as Methyltransferases inactive.
`CC1=CCC(O)C2(C)CCC3C(C)C(=O)OC3C12` (stereo not drawn) gave Methyltransferases active.
Screening CN(CCO)C[C@@H]1CN(C(=O)CCc2nc3ccc(F)cc3[nH]2)C[C@@H]1CO returned Methyltransferases inactive.
For COc1ccc(-c2cnc3ccc(NCc4ccc(S(N)(=O)=O)cc4)nn23)cc1OC the results were Methyltransferases active.
Screening CCc1ccc(CNC(=O)CNC(=O)C2(C)Cn3c(cc4ccccc43)C(=O)N2CC)cc1 (stereo not drawn) returned Methyltransferases inactive.
`C[C@]12CC[C@@H]3c4ccc(O)c(O)c4CC[C@H]3[C@@H]1CCC2=O` gave Methyltransferases active.
